Among the data in PubChem BioAssay (NCI) are growth values, retold here.

Several values for one entry are separate records, joined by “and”; a condition that tells them apart may be missing. Equal values may be shown once. The panel holds about 83,000 compounds, 20% with a hit somewhere; the sample as a whole holds those more often.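 Cell lines were cultured in 96-well plates, exposed to a single compound concentration, and assessed for percent growth 48 hours later.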 Activity calls are given as the source filed them. The calls were made as follows: active = growth percent below 10; inactive = the rest.

The experiment relates to MDA-MB-468 breast. The experiment in a line: NCI-60 one-dose screen, 48 h (100 = growth as untreated, 0 = no growth, -100 = all killed). Conditions: 10 µM unless noted.
As to `N=c1c2cc(-c3ccccc3)oc2ncn1/N=C/c1ccccc1`, the growth was 53.7% (inactive).
For the molecule `CCCCCCCCCCCCCCCC1=NC(C)(C)CN1C(C)C`, the growth was -58.8% (active).
Regarding `CC1(C)OC(=O)CC1=O`, the growth is 100% (inactive).
In the case of `COc1ccccc1/C=C(/C(=O)c1ccccc1)c1ccccc1`, the growth was 101% (inactive).
For `O=C(c1ccccc1)c1c(/C=C/c2ccccc2)nc2ccccc2c1/C=C/c1ccc(Br)cc1`, the growth is 94.3% (inactive).
On to `C[C@@H]1CC2C3C[C@H](F)C4=CC(=O)C=C[C@]4(C)[C@@]3(F)[C@@H](O)C[C@]2(C)[C@@]1(O)C(=O)CO` (stereo not given in full), for which the growth was 102% (inactive).
Consider `CS(=O)(=O)c1ccc(C(=O)N2N=C(c3ccccc3)CC2c2ccc3c(c2)OCO3)cc1` (stereo not given), for which the growth was 90.1% (inactive).
For the molecule `COc1cc(C(=O)/C(C)=C/c2c[nH]c3ccccc23)cc(OC)c1OC`, the growth is 11.4% (inactive).
As to `COc1ccc(Cn2cc3c(c2-c2ccccc2)CCc2cnoc2-3)cc1OC`, the growth is -9% (active).
Consider `COc1ccc(-c2cnc(N)nc2-c2ccc(OC)cc2O)cc1`, for which the growth was 92.5% (inactive).
As to `Clc1ccc(-c2c3ccc(=[N+]4CCCCC4)cc-3oc3cc(N4CCCCC4)ccc23)cc1`, the growth is -87.4% (active).
Take `CC1CCC(=O)N1c1ccc(N)cc1` (stereo not given): the growth is 115% (inactive).
For `Cc1ccc(NC(=O)c2cc3ccccc3cc2O)c(C)c1` the value was 87.6% (inactive).
For `O=c1c2cc(F)ccc2sc2c(NCCN3CCCCC3)nc3ccccc3c12` the value was 6.41% (active); for `CCCCCN1CCN(C(CC(=O)c2ccccc2)C(=O)c2ccccc2)CC1` (stereo not given), 103% (inactive).
With `O=[N+]([O-])c1cc2c(cc1Br)-c1ccccc1C2` the figure was 16.7% (inactive); with `O=C(Nc1ccncc1)C(=O)c1cn(S(=O)(=O)c2cccc(Cl)c2)c2ccccc12`, 31.2% (inactive).
For `O=C1C=C(C(O)c2ccc(O)cc2)C(=O)c2ccccc21` (stereo not given), the growth was 111% (inactive).
Take `Cc1cc(C)cc(NC(=O)Cn2nncc2CN2C(=O)CSC2=O)c1`: the growth was 97% (inactive).
Consider `COc1ccc(-c2cc(=O)c3c(O)cc(O)cc3o2)cc1`, for which the growth is 121% (inactive) and 96.2% (inactive).
Take `CC(C)CC(NC(=O)C(CCCN=C(N)N)NC(=O)OCc1ccccc1)C(=O)NC(CNC(=O)/C=C/c1ccccc1)C(C)C` (stereo not given): the growth is 94.4% (inactive).
`Cc1ccc(-c2cc(-c3cccc(Nc4ccnc5cc(Cl)ccc45)c3)nc3nc(N)[nH]c(=O)c23)cc1`: the growth was 28% (inactive).
Consider `Cn1c([N+](=O)[O-])cnc1/C=C1\Oc2ccccc2C1=O`, for which the growth is 28.3% (inactive).
As to `COc1c(OCCCN2CCOCC2)ccc2c3n(c(=NC(=O)c4cnc(N)nc4)nc12)CCN3`, the growth is -23.5% (active).
With `COc1ccc(/C=C2\Oc3cc(OCCCCN4CCCC4)ccc3C2=O)cc1` the figure was 74.5% (inactive); with `CNC(=O)c1cc(Oc2ccc3nc(NC(=O)c4cc(N5CCOCC5)cc(C(F)(F)F)c4)sc3c2)ccn1`, 63.7% (inactive); with `Cc1cc(=O)[nH]c(N/N=C/c2cc(Br)ccc2O)n1`, 3.37% (active).
For `C=CCOc1ccc2c(c1)CC[C@@H]1[C@@H]2CC[C@]2(C)C(=O)/C(=N/O)C[C@@H]12`, the growth was 60.8% (inactive).
With `O=CCCCC(O)C=O` (stereo not given) the figure was 98.9% (inactive); with `CC(=O)Nc1ccc(S(=O)(=O)N/N=C(\C)c2ccc(C)cc2C)cc1`, 112% (inactive); with `COc1cc(/C=C2\CCC/C(=C\c3cc(CN4CCCCC4)c(O)c(OC)c3)C2=O)cc(CN2CCCCC2)c1O`, 80.4% (inactive).
With `COc1ccc(C(=O)c2cc3c(OC)c(OC)c(OC)cc3[nH]2)cc1`, the growth was 20.6% (inactive).
With `NC(=O)c1ncn2c(=O)n(CCF)nnc12`, the growth is 48.4% (inactive).
Consider `COc1ccc(C/C(C)=C(\c2ccc(O)cc2)c2ccc(OCCN3CCCC3)cc2)cc1`, for which the growth was 124% (inactive).
For `CCN(CC)c1ccc(-c2cc(-c3cc(OC)c(OC)c(OC)c3)nc(N3CCOCC3)c2C#N)cc1` the value was 32.9% (inactive); for `COc1cc(-c2nc3nc4sc(C)c(C)c4c(=O)n3[nH]2)cc(OC)c1OC`, 75.5% (inactive); for `CCCCOc1ccc(NC(=O)n2nc(NC(C)=O)c3cc(NC(C)=O)ccc32)cc1`, 111% (inactive).
Consider `CCc1nc2cc(/C=C/C(=O)NO)c(F)cc2c(=O)n1CCc1ccccc1`, for which the growth is -32.9% (active).
Turning to `CC[C@H]1CN2CCc3cc(OC)c(OC)cc3C2C[C@@H]1CC1NCCc2cc(OC)c(OC)cc21` (stereo not given in full), the growth is -59.5% (active).
With `CCOC(=O)c1nn(C2CCCCO2)c2ccc(NC(=O)Cn3nnc4ccccc43)cc12` (stereo not given), the growth was 105% (inactive).
